SMILES strings stand for the structures. Like-named read-outs stand apart in the source and are kept apart here.

Holding throughout (set-up): species or system human, MV4-11 + K-562 + COLO205 + SK-N-BE2 + OVCAR-8
Assay [1] concerns BMP2K. The conditions noted are these: read-out: apparent Kd; compound concentrations: 100 nM and 1000 nM (sheet 'Samples'), CATDS: 0.35520277596049099; n = 1.
For assay [2], the system named is MYLK3. Conditions: read-out: apparent Kd; compound concentrations: 100 nM and 1000 nM (sheet 'Samples'), CATDS: 0.39880703654606497; n = 1.
The subject of assay [3] is TNIK. Conditions: read-out: apparent Kd; compound concentrations: 100 nM and 1000 nM (sheet 'Samples'), CATDS: 0.27194394843596698; n = 1.
The subject of assay [4] is AXL. The conditions noted are these: read-out: apparent Kd; compound concentrations: 100 nM and 1000 nM (sheet 'Samples'), CATDS: 0.14940898802630401; n = 1.
The subject of assay [5] is CLK1. Conditions: read-out: apparent Kd; compound concentrations: 100 nM and 1000 nM (sheet 'Samples'), CATDS: 0.22469270721715301; n = 1.
Assay [6] deals with CLK2. The conditions noted are these: read-out: apparent Kd; compound concentrations: 100 nM and 1000 nM (sheet 'Samples'), CATDS: 0.32192475407013899; n = 1.
Assay [7] concerns CLK4. Conditions: read-out: apparent Kd; compound concentrations: 100 nM and 1000 nM (sheet 'Samples'), CATDS: 0.19159631348183601; n = 1.
Assay [8] concerns NTRK1. The conditions noted are these: read-out: apparent Kd; compound concentrations: 100 nM and 1000 nM (sheet 'Samples'), CATDS: 0.180805132487488; n = 1.
Assay [9] relates to AURKB. Conditions: read-out: apparent Kd, n = 1.
The test system of assay [10] is DDR1. The conditions noted are these: read-out: apparent Kd; compound concentrations:100 nM and 1000 nM (sheet 'Samples'); n = 1.
Assay [11] deals with DDR2. The conditions noted are these: read-out: apparent Kd; compound concentrations:100 nM and 1000 nM (sheet 'Samples'); n = 1.
Assay [12] deals with EPHA7. The conditions noted are these: read-out: apparent Kd; compound concentrations:100 nM and 1000 nM (sheet 'Samples'); n = 1.
For assay [13], the system named is EPHB6. Conditions: read-out: apparent Kd; compound concentrations:100 nM and 1000 nM (sheet 'Samples'); n = 1.
Assay [14] has as its system FLT3. The conditions noted are these: read-out: apparent Kd, n = 1.
The subject of assay [15] is FLT4. Conditions: read-out: apparent Kd; compound concentrations:100 nM and 1000 nM (sheet 'Samples'); n = 1.
Assay [16] concerns JAK2. The conditions noted are these: read-out: apparent Kd; compound concentrations:100 nM and 1000 nM (sheet 'Samples'); n = 1.
For assay [17], the system named is RET. Conditions: read-out: apparent Kd; compound concentrations:100 nM and 1000 nM (sheet 'Samples'); n = 1.
Assay [18] concerns EGFR. The conditions noted are these: read-out: apparent Kd; compound concentrations: 100 nM and 1000 nM (sheet 'Samples'), CATDS: 9.4589689461148804E-2; n = 1.
Assay [19] deals with EIF2AK1. Conditions: read-out: apparent Kd; compound concentrations: 100 nM and 1000 nM (sheet 'Samples'), CATDS: 0.14381895647439999; n = 1.
Assay [20] relates to LIMK1. Conditions: read-out: apparent Kd; compound concentrations: 100 nM and 1000 nM (sheet 'Samples'), CATDS: 8.0890535197294403E-2; n = 1.
Assay [21] has as its system LIMK2. The conditions noted are these: read-out: apparent Kd; compound concentrations: 100 nM and 1000 nM (sheet 'Samples'), CATDS: 0.109376912936183; n = 1.
In assay [22] the test system is NNT. The conditions noted are these: read-out: apparent Kd; compound concentrations: 100 nM and 1000 nM (sheet 'Samples'), CATDS: 8.6496378870903501E-2; n = 1.
Assay [23] relates to PDGFRB. Conditions: read-out: apparent Kd; compound concentrations: 100 nM and 1000 nM (sheet 'Samples'), CATDS: 9.2318331607570206E-2; n = 1.
Assay [24] relates to TESK2. The conditions noted are these: read-out: apparent Kd; compound concentrations: 100 nM and 1000 nM (sheet 'Samples'), CATDS: 9.3788253526120594E-2; n = 1.
In assay [25] the test system is CDC42BPB. Conditions: read-out: apparent Kd; compound concentrations:100 nM and 1000 nM (sheet 'Samples'); n = 1.
In assay [26] the test system is CDC42BPG. Conditions: read-out: apparent Kd; compound concentrations:100 nM and 1000 nM (sheet 'Samples'); n = 1.
In assay [27] the test system is PKN1. The conditions noted are these: read-out: apparent Kd; compound concentrations:100 nM and 1000 nM (sheet 'Samples'); n = 1.
Assay [28] concerns PRKACA. Conditions: read-out: apparent Kd; compound concentrations:100 nM and 1000 nM (sheet 'Samples'); n = 1.
The test system of assay [29] is PRKACB. The conditions noted are these: read-out: apparent Kd; compound concentrations:100 nM and 1000 nM (sheet 'Samples'); n = 1.
Assay [30] deals with PRKG1. Conditions: read-out: apparent Kd; compound concentrations:100 nM and 1000 nM (sheet 'Samples'); n = 1.
Assay [31] has as its system PRKX. The conditions noted are these: read-out: apparent Kd; compound concentrations:100 nM and 1000 nM (sheet 'Samples'); n = 1.
Assay [32] has as its system ROCK1. Conditions: read-out: apparent Kd; compound concentrations:100 nM and 1000 nM (sheet 'Samples'); n = 1.
For assay [33], the system named is ROCK2. Conditions: read-out: apparent Kd; compound concentrations:100 nM and 1000 nM (sheet 'Samples'); n = 1.
The test system of assay [34] is STK26. The conditions noted are these: read-out: apparent Kd; compound concentrations:100 nM and 1000 nM (sheet 'Samples'); n = 1.
[35] abbreviates: compound concentrations:100 nM and 1000 nM (sheet 'Samples').

Regarding `Nc1cccc(-c2ccc3c(N)n[nH]c3c2)c1` [GSK2193613A], the potency estimated from few doses in assay [1] is 1270 nM; in assay [2], 1020 nM; in assay [3], 2310 nM.
Take `CC(C)S(=O)(=O)N1CCN(Cc2ccc3c(c2)nc(NC(=O)c2ccsc2)n3C[C@H](O)c2ccccc2)CC1` [GW635815X]: the potency estimated from few doses is 1630 nM in assay [4]; 606 nM in assay [5]; 328 nM in assay [6]; 843 nM in assay [7]; 964 nM in assay [8].
As for `Nc1ncnc2occ(-c3ccc(NC(=O)Nc4cc(C(F)(F)F)ccc4F)cc3)c12` [GW770249A_KCGS], the potency estimated from few doses in [9] (setting [35]) was 1400 nM; in assay [10], 122 nM; in assay [11], 529 nM; in assay [12], 1760 nM; in assay [13], 1000 nM; in assay [14] (setting [35]) it was 215 nM. Besides, the potency estimated from few doses in [15] was 114 nM; in [16], 871 nM; in assay [17], 17.1 nM.
On to `Nc1ncnc2scc(-c3ccc(NC(=O)Cc4cc(F)ccc4F)cc3)c12.O=C(O)C(F)(F)F` [SB-731254-M], for which the potency estimated from few doses is 399 nM in assay [9] (compound concentrations: 100 nM and 1000 nM (sheet 'Samples'), CATDS: 0.15442610034884699); 1180 nM in assay [18]; 457 nM in assay [19]; 85.2 nM in assay [14] (compound concentrations: 100 nM and 1000 nM (sheet 'Samples'), CATDS: 0.410073684021382); 1910 nM in assay [20]; 817 nM in assay [21]. For the same compound, the potency estimated from few doses in assay [22] is 1530 nM; in assay [23], 1260 nM; in [24] it was 1210 nM.
For the compound `CC(C)NCC(Cc1ccccc1)NC(=O)c1cc(Br)c(-c2ccnc3[nH]ccc23)s1.CC(C)NCC(Cc1ccccc1)NC(=O)c1cc(Br)c(-c2ccnc3[nH]ccc23)s1.Cl.Cl` (stereo not shown) [GSK1383281A], the potency estimated from few doses in assay [9] (setting [35]) was 950 nM; in [25] it was 1320 nM; in assay [26] it was 1360 nM; in assay [27], 840 nM; in [28], 70.2 nM; in [29], 102 nM. Besides, the potency estimated from few doses in [30] is 13.6 nM; in assay [31] it was 1100 nM; in [32], 43.1 nM; in assay [33], 48 nM; in assay [34], 1940 nM.

(Values after paper PMC11062922 (Nature Chemical Biology, 2023).)
